The values below come from PubChem BioAssay AID2116 (The Scripps Research Institute Molecular Screening Center, 2009).

The structures appear in SMILES notation. The source made the active and inactive calls. The rule behind the calls is not given here.

This experiment has as its system HEK Patch Clamp Assay. Nature of the experiment: TRPML3 and TRPML2 channel agonists, cell-based, patch clamp, Fura-2 profiling panel (AID 2116). The settings on record: HEK293 cells expressing TRPML3-YFP; patch clamp current at -80 mV.

As for `Cc1ccc(N2CCN(S(=O)(=O)N3CCCCC3)CC2)c(C)c1`, the current density was -0.007 nA/pF and the outcome is “inactive; no effect on six other TRP channels”.

Take `O=S(=O)(NC1CCCCC1N1CCOCC1)c1ccc(Cl)cc1` (stereo not given): the current density is -0.003 nA/pF and the outcome was “inactive; no effect on six other TRP channels”.

Consider `O=S(=O)(Nc1ccccc1N1CCCCC1)c1ccc(Cl)s1`, for which the current density is -0.004 nA/pF and the outcome is “inactive; no effect on six other TRP channels”.

`O=S(=O)(Nc1ccccc1N1CCOCC1)c1ccc(Cl)s1`: the current density is -0.005 nA/pF and the outcome is “inactive; no effect on six other TRP channels”.

With `Cc1ccc(S(=O)(=O)Nc2ccccc2-c2ccccc2)cc1`, the current density was -0.003 nA/pF and the outcome is “inactive; no effect on six other TRP channels”.
